In all, about 150,000 compounds went through this assay and about 540 (0.36%) showed an effect of 50% or more. The entries come from a sample that favours strong results as a whole.
The compounds below were run on Plasmodium falciparum (assay: Primary screen in NF54 nanoGlo assay, in single point, at 2uM, 72h; a lower Z score goes with more inhibition). Conditions: timepoint 72 hour.
Assay type: functional, Erythrocyte

SMILES | % Inhibition [%] | Z score
O=C(Cc1ccc(Cl)cc1)Nc1cnc(-n2ccnc2)nc1 | 4 | -0.61
COc1ccccc1Nc1c2c(nc3ccc(NC(=O)c4ccc5c(c4)OCO5)cc13)CCCC2 | 2 | -0.26
CCc1nc(C)c(C(=O)N(C)Cc2csc(-c3ccccc3)n2)s1 | -4 | 0.61
COc1cc(NC(C)(C)CN2CCOCC2)ncn1 | -11 | 0.99
CC(C)CCn1c(=O)c(-c2ccc3ccccc3n2)cc2ccccc21 | -1 | 0.07
Cc1cc(C)cc(-c2cc3nc(C)cc(N4CCC(C(=O)NCc5cccc(F)c5)CC4)n3n2)c1 | 75 | -14.36
Oc1ccc2ncccc2c1[C@@H](Nc1ccccn1)c1cccc(Br)c1 | 58 | -12.1
CC1(C)C[C@@H](NC(=O)[C@H]2CC[C@H](Cn3cnc4ccccc4c3=O)CC2)CCO1 | -6 | 0.79
CCC1([C@@](O)(C#CCN2CCCCCC2)c2ccccc2)CCCC1 | -16 | 1.41
Cc1nc2ccc(NC(=O)Nc3ccc(F)cc3F)cc2s1 | -9 | 1.17
CCn1c(CN[C@H](c2ccccc2)c2cccs2)nc2cc(S(=O)(=O)N3CCCCC3)ccc21 | 14 | -1.61
COc1ccc(CC(=O)N[C@H]2CCOC2)cc1OC | -1 | 0.14
C[C@H](CCO)NCc1sccc1Cl | 5 | -0.62
O=C(Nc1cccc2ccccc12)C1CCN(c2cc(-c3ccc(F)cc3)ncn2)CC1 | -2 | 0.24
COc1ccc(-c2nc(C)cc(C)c2CNC(=O)c2ccco2)cc1 | -2 | 0.33
CN1CCC(N(CCc2ccccc2)C(=O)c2cccc3cnccc23)CC1 | -4 | 0.65
CN1CCN(C[C@@]2(Cc3ccccc3)CCOC2)CC1 | -3 | 0.56
CCC[N+]1(CC#C[C@@](O)(c2ccccc2)C2(C)CCCC2)CCCCC1 | 51 | -4.55
COc1ccccc1C(C)(C)c1noc([C@@]2(C)CCNC(=O)C2)n1 | -3 | 0.4
COc1cc(C(=O)Nc2cccc(-c3nc(C)cc(=O)[nH]3)c2)ccc1OCc1cscn1 | -2 | 0.29
CN(CC(F)(F)F)C(=O)CNc1ncccn1 | 3 | -0.38

SMILES | % Inhibition [%] | Z score
CCNc1nc(C)cc(Nc2ccc(NC(=O)c3cc(C)ccc3C)cc2)n1 | 97 | -9.09
Cc1c(-c2nn(-c3nc(C4CC4)cc(C(F)(F)F)n3)c(-c3cnn(C)c3C)c2Cl)cnn1C | 76 | -8.32
CNC(=O)[C@@H]1C[C@@H](NCc2ccc(C(F)(F)F)cc2)CN1CC(c1ccccc1)c1ccccc1 | 2 | -0.22
CC(C)(C)CN(CC(=O)O)C(=O)Cc1ccccc1F | -9 | 1.82
CN(C)c1nc(N)cc(-c2cccc3cccnc23)n1 | 57 | -7.96
CNc1nc(NCc2ccccc2)nc2ccccc12 | 81 | -8.4
Cc1cc(C)c2nc(C)cc(Nc3ccc(O)cc3)c2c1 | 85 | -12.86
Cc1ccc2c(c1)c1c(n2S(=O)(=O)c2ccc(C(C)(C)C)cc2)CCCN(C)C1 | 67 | -13.88
Cc1noc(Cl)c1CC(=O)N1CCCC(C)(C)CC1 | 44 | -6.85
CCc1nc(C)cc(N(C)CCn2nc(C)cc2C)n1 | -18 | 1.72
C[C@@H](NC(=O)c1ccco1)c1ccccc1 | 0 | 0.04
Cc1cc(=O)c(C(=O)Nc2ccnc(NC(=O)OC(C)(C)C)c2)c[nH]1 | -2 | 0.38
O=C(Nc1cccc2cccnc12)c1csnn1 | 6 | -1.1
Cn1nccc1[C@@H]1CN(C(=O)NCc2ccon2)CCO1 | -3 | 0.43
CCCCN(CC)CCNC(=O)C1CCN(C2=NS(=O)(=O)C(c3ccc(OC)cc3)=C2C)CC1 | 57 | -3.61
Cc1cccc2ncc(C(=O)N[C@@]34COC[C@@H]3C4)n12 | -12 | 1.31
Cc1nccn1C[C@H]1CCCN(C(=O)Cn2cccn2)C1 | -3 | 0.6
COCC1(CNC(=O)CNC(C)=O)CCCC1 | -5 | 0.85
CC(C)CCn1nnnc1[C@]1(N(C)C)CCCN(C(=O)CN2CCOCC2)C1 | 2 | -0.27
O=C1Nc2ccc(F)cc2C12CCNC2c1ccc2c(c1)OCCO2 (stereo not drawn) | 31 | -3.54
CC(=O)N1CCC(C(NC(=O)c2cccs2)C(=O)N2CCCCC2C)CC1 (stereo not drawn) | 4 | -0.78

SMILES | % Inhibition [%] | Z score
COc1ccc(C(=O)Nc2ccc3nc(N4CCC(C)CC4)cc(C)c3c2)cc1OC | 7 | -1.1
COc1ccc(CC(=O)N2CC3(C[C@H](N4CCN(C)CC4)CO3)C2)cc1 | -7 | 1.04
CC(=O)Nc1ccc(-c2nc(-c3cccnn3)no2)c(C)c1 | -22 | 2.61
Cc1cccc(OCCN2C(=O)N[C@@]3(CCCCc4ccccc43)C2=O)c1 | 4 | -0.78
O=C(N[C@@H]1c2ccccc2OC[C@@H]1CO)[C@H](O)c1ccccc1 | -2 | 0.41
Cc1nn(-c2nc3ccccc3[nH]2)c2c1[C@@H](c1c(C)sc3ccccc13)CC(=O)N2 | 4 | -0.46
Cc1cccc(NCc2ccc(N3N=C(c4ccccc4)C[C@H]3c3ccccc3)cc2)c1 | -1 | 0.11
O=C(Cn1nnc2ccccc21)N(Cc1cccnc1)C1(C(=O)Nc2ccc3c(c2)OCO3)CCCC1 | 5 | -0.59
COc1cc(-c2n[nH]cc2CN(C[C@H]2CCC(=O)N2)C(C)C)cc(OC)c1OC | -18 | 1.93
CCN1C[C@H](Nc2ncccc2C#N)[C@@H](OC)C1 | -13 | 1.15
COc1ccccc1N1CCN(C(=O)c2nnn(-c3ccccc3Cl)c2-c2cccnc2)CC1 | 50 | -6.51
COc1ccc(-c2cn3c(C(=O)N4CCNC(=O)C4)csc3n2)cc1F | -19 | 2.43
CCOc1cc(CNc2cccc3ccccc23)cc(Br)c1OCC(=O)NC(C)(C)C | 56 | -9.96
C[C@@H]1CC[C@H](CO)N1C(=O)Cc1cccc(C(F)(F)F)n1 | 3 | -0.37
Oc1ccccc1CCN[C@H]1CCc2ccc(F)cc21 | 98 | -18.88
CCCN1C(=O)c2ccccc2N2C(=O)CC[C@@]12C(=O)Nc1ccccc1 | 88 | -14.36
O=C(CN1CCC(O)CC1)N1CCC(c2ccccc2)=N1 | -5 | 1.01
CN1C(=O)c2ccccc2O[C@H]2CN(Cc3cc(-c4ccccc4)no3)C[C@H]21 | 4 | -0.65
O=C(CN1CCN(CC(=O)c2ccccc2)CC1)c1ccccc1 | 0 | -0.02
Cc1cc(C)cc(-n2c(=O)c3sccc3n(CC(=O)Nc3ccc(N(C)C)cc3)c2=O)c1 | 51 | 1.43
Cc1ccc(NCc2n[n+](CC(=O)c3ccccc3)c3n2CCCCC3)cc1 | -40 | 4.69

SMILES | % Inhibition [%] | Z score
Cc1cc(-c2cncc(CN3CCCCC3)c2)ccc1F | 50 | -1.27
Cc1nc(-c2c(C)c(C)nn(C)c2=O)sc1C(=O)NC[C@H](C)N1CCc2ccccc21 | 31 | -3.46
Cc1nc2c(c(NC(=O)Cc3ccccc3)nn2C)c(C)c1Cl | -8 | 0.76
O[C@H]1CCN(Cc2cccc(OCCCCN3CCOCC3)c2)C[C@@H]1O | 4 | -0.63
Cc1cc(C(=O)Cn2cc(Cl)c(=O)[nH]c2=O)c(Cl)cc1F | -1 | 0.1
COc1c2c(cc3c1[C@@H](C#CCOc1ccccc1)[N+](C)(C)CC3)OCO2 | 64 | -13.6
COc1ccnc(-c2cc(O)cc(CC[C@H]3CCCCN3)c2)n1 | -4 | 0.49
FC(F)(F)C1CN(c2nc(-c3ccccn3)nc3c2CCC3)C1 | 75 | -13.36
Cc1cc(NC(=O)c2cccc(-n3ccnn3)c2)nc(=O)[nH]1 | -14 | 2.12
CC(C)(C(=O)N[C@H]1CCN(Cc2cccnc2)C[C@@H]1O)N1CCOCC1 | -3 | 0.41
COC1CCC(CCNCc2ccccc2)CC1 (stereo not drawn) | -15 | 2.25
COC(=O)[C@@H]1C[C@@H](O)CN1Cc1ccncc1Cl | -4 | 0.5
COc1ccc(-c2c(-c3ccc(Cl)cc3)[nH]c3c2c(=O)[nH]c(=O)n3C)cc1 | -5 | 0.54
Cc1ccc2c(c1)c1c(n2CCc2ccncc2)CCCN(C)C1 | 4 | -0.46
Cc1ccc(NC(=O)Cc2nnc(-c3cnccn3)o2)c(Cl)c1 | -12 | 1.25
Nc1ncc(C(=O)N2CCC3(CCCC3)C2)s1 | 6 | -0.8
O=C1NC(=O)[C@@H]2CN(S(=O)(=O)c3cc(F)cc(Cl)c3)C[C@H]12 | 37 | 0.7
Cc1c(C)n(C[C@@H](O)Cn2ccnc2C)c2c(Cl)cccc12 | -5 | 0.7
CCCCN(CC)C(=O)Nc1cc(Cl)c(OC)cc1OC | 1 | -0.07
Cn1cnnc1[C@H]1CCCN(S(=O)(=O)N2CCCCC2)C1 | -6 | 0.88
CCOC(=O)c1cn(CCc2c[nH]cn2)cc(Oc2ccccc2)c1=O | 0 | -0.09

From ChEMBL document CHEMBL4888484, “Replenishing the malaria drug discovery pipeline: Screening and hit evaluation of the MMV Hit Generation Library 1 (HGL1) against asexual blood stage Plasmodium falciparum ,using a nano luciferase reporter read-out” (2022)
